Experimental data as given in PubChem BioAssay (NCATS).
Inconclusive results are not listed. A call without a number means that no potency is given here. Active and inactive are the calls of the source. Calls follow the shape of the dose curve; as a rule, active = well fitted curve in the direction sought with a large enough effect; inconclusive = small, poorly fitted or top-dose-only effect, or another doubt; inactive = no such curve, though single readings can be large; an effect the other way counts as inactive or inconclusive.

Key:
[1] = S16 Schwann cell viability assay (CellTiter-Glo assay) (AID 624031);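 also: cellular ATP luminescence as a viability measure; nearly all actives have a fitted effect of over 70% in size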
Procedure, shortened: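 CellTiter-Glo ATP luminescence counter-screen in untransfected S16 rat Schwann cells, 24h compound exposure at 37 degree Celsius after overnight seeding (500-750 cells/well); response scaled between cell-free wells and DMSO (0% activity), curves classed by r2 and magnitude.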

3D7 = assay: qHTS profiling for inhibitors of Plasmodium falciparum proliferation (AID 504749); also: nearly all actives have a fitted effect of over 60% in size; also: potency is read from the fitted curve at half-maximal effect; settings: P. falciparum in erythrocytes, SYBR Green DNA, 72 h; series mostly up to 12.8 µM
Procedure, shortened: (§1)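 Three-day growth assay of blood-stage parasites in erythrocytes (0.3% parasitemia, 2.5% hematocrit) at 37 C, 5% CO2, quantified by SYBR Green DNA staining after overnight detergent lysis.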

7G8 = assay: as above; settings: P. falciparum in erythrocytes, SYBR Green DNA, 72 h; series mostly up to 12.8 µM
Procedure, shortened: as §1

ATS189 = assay: as above; settings: P. falciparum in erythrocytes, SYBR Green DNA, 72 h; series mostly up to 12.8 µM
Procedure, shortened: as §1

CP191 = assay: as above; settings: P. falciparum in erythrocytes, SYBR Green DNA, 72 h; series mostly up to 12.8 µM
Procedure, shortened: as §1

CP194 = assay: as above; settings: P. falciparum in erythrocytes, SYBR Green DNA, 72 h; series mostly up to 12.8 µM
Procedure, shortened: as §1

CP203 = assay: as above; settings: P. falciparum in erythrocytes, SYBR Green DNA, 72 h; series mostly up to 12.8 µM
Procedure, shortened: as §1

CP211 = assay: as above; settings: P. falciparum in erythrocytes, SYBR Green DNA, 72 h; series mostly up to 12.8 µM
Procedure, shortened: as §1

CP217 = assay: as above; settings: P. falciparum in erythrocytes, SYBR Green DNA, 72 h; series mostly up to 12.8 µM
Procedure, shortened: as §1

CP237 = assay: as above; settings: P. falciparum in erythrocytes, SYBR Green DNA, 72 h; series mostly up to 12.8 µM
Procedure, shortened: as §1

CP247 = assay: as above; settings: P. falciparum in erythrocytes, SYBR Green DNA, 72 h; series mostly up to 12.8 µM
Procedure, shortened: as §1

CP268 = assay: as above; settings: P. falciparum in erythrocytes, SYBR Green DNA, 72 h; series mostly up to 12.8 µM
Procedure, shortened: as §1

DIV30 = assay: as above; settings: P. falciparum in erythrocytes, SYBR Green DNA, 72 h; series mostly up to 12.8 µM
Procedure, shortened: as §1

Dd2 = assay: as above; settings: P. falciparum in erythrocytes, SYBR Green DNA, 72 h; series mostly up to 12.8 µM
Procedure, shortened: as §1

N140 = assay: as above; settings: P. falciparum in erythrocytes, SYBR Green DNA, 72 h; series mostly up to 12.8 µM
Procedure, shortened: as §1

P93_24 = assay: as above; settings: P. falciparum in erythrocytes, SYBR Green DNA, 72 h; series mostly up to 12.8 µM
Procedure, shortened: as §1

PAD = assay: as above; settings: P. falciparum in erythrocytes, SYBR Green DNA, 72 h; series mostly up to 12.8 µM
Procedure, shortened: as §1

PC15 = assay: as above; settings: P. falciparum in erythrocytes, SYBR Green DNA, 72 h; series mostly up to 12.8 µM
Procedure, shortened: as §1

PC26 = assay: as above; settings: P. falciparum in erythrocytes, SYBR Green DNA, 72 h; series mostly up to 12.8 µM
Procedure, shortened: as §1

PC49 = assay: as above; settings: P. falciparum in erythrocytes, SYBR Green DNA, 72 h; series mostly up to 12.8 µM
Procedure, shortened: as §1

Structure (SMILES) | Potency [1] | Potency (3D7) | Potency (7G8) | Potency (ATS189) | Potency (CP191) | Potency (CP194) | Potency (CP203) | Potency (CP211) | Potency (CP217) | Potency (CP237) | Potency (CP247) | Potency (CP268) | Potency (DIV30) | Potency (Dd2) | Potency (N140) | Potency (P93_24) | Potency (PAD) | Potency (PC15) | Potency (PC26) | Potency (PC49)
C[C@H](NCCc1ccc(O)cc1)[C@@H](O)c1ccc(O)cc1 | inactive | inactive | inactive | inactive | inactive | inactive | inactive | inactive | inactive | inactive | inactive | inactive | inactive | inactive | inactive | inactive | inactive | inactive | inactive | inactive
CCN(CC)CCC[C@H](C)Nc1c2ccc(Cl)cc2nc2ccc(OC)cc12 | inactive | 89.1 nM (active) | 282 nM (active) | 891 nM (active) | 398 nM (active) | 1510 nM (active) | 2130 nM (active) | 1510 nM (active) | 794 nM (active) | 316 nM (active) | 1120 nM (active) | 478 nM (active) | 1070 nM (active) | 447 nM (active) | 891 nM (active) | 562 nM (active) | 398 nM (active) | 447 nM (active) | 675 nM (active) | 1580 nM (active)
CC[C@H](NC(C)C)[C@H](O)c1ccc(O)c(O)c1 | inactive | – | – | inactive | inactive | inactive | inactive | inactive | inactive | inactive | – | inactive | inactive | inactive | inactive | inactive | inactive | – | inactive | inactive
CC(=O)O[C@@H](C)C[N+](C)(C)C | inactive | inactive | inactive | inactive | inactive | inactive | inactive | inactive | inactive | inactive | inactive | inactive | inactive | inactive | inactive | inactive | – | inactive | inactive | inactive
CN(C)[C@H]1C(=O)C(C(=O)NCN2CCCC2)=C(O)[C@]2(O)C(=O)C3=C(O)c4c(O)cccc4[C@@](C)(O)[C@H]3C[C@@H]12 | inactive | inactive | inactive | inactive | inactive | inactive | inactive | inactive | inactive | inactive | inactive | inactive | inactive | inactive | inactive | inactive | inactive | inactive | inactive | inactive
CO[C@H]1C[C@@H](O[C@@H]2[C@H](C)[C@H](O[C@@H]3O[C@@H](C)C[C@@H](N(C)C)[C@@H]3O)[C@H](C)C[C@]3(CO3)C(=O)[C@H](C)[C@H](O)[C@H](C)[C@H](C)OC(=O)[C@@H]2C)O[C@@H](C)[C@H]1O | inactive | inactive | inactive | inactive | inactive | inactive | inactive | inactive | inactive | inactive | inactive | inactive | inactive | inactive | inactive | inactive | inactive | inactive | inactive | inactive
CCN(CC)CCC[C@H](C)Nc1ccnc2cc(Cl)ccc12 | inactive | 158 nM (active) | 1000 nM (active) | – | 8910 nM (active) | – | – | 6750 nM (active) | – | 4470 nM (active) | – | 4260 nM (active) | 6750 nM (active) | 10000 nM (active) | 11200 nM (active) | 2820 nM (active) | 3550 nM (active) | 2510 nM (active) | 4780 nM (active) | –
C[C@@H](CN(C)C)CN1c2ccccc2CCc2ccccc21 | – | inactive | – | inactive | – | – | – | – | inactive | – | inactive | inactive | – | – | – | – | inactive | inactive | – | inactive
CC1(C)O[C@@H]2C[C@H]3[C@H]4C[C@H](F)C5=CC(=O)C=C[C@@]5(C)[C@@H]4[C@H](O)C[C@]3(C)[C@]2(C(=O)CO)O1 | inactive | inactive | inactive | inactive | inactive | inactive | inactive | inactive | inactive | inactive | inactive | inactive | inactive | inactive | inactive | inactive | inactive | inactive | inactive | inactive
CCN(CC)CC#CCOC(=O)[C@@](O)(c1ccccc1)C1CCCCC1 | inactive | – | 8910 nM (active) | – | – | – | inactive | – | – | – | – | – | – | – | inactive | – | – | – | – | –
O=c1[nH]c(=O)n([C@@H]2C[C@H](O)[C@H](CO)O2)cc1I | inactive | inactive | inactive | inactive | inactive | inactive | inactive | inactive | inactive | inactive | inactive | inactive | inactive | inactive | inactive | inactive | inactive | inactive | inactive | inactive
C[C@@H](C(=O)O)c1cccc(C(=O)c2ccccc2)c1 | inactive | – | – | – | – | – | – | – | – | – | – | – | – | – | – | – | – | – | – | –
NS(=O)(=O)c1cc([C@@]2(O)NC(=O)c3ccccc32)ccc1Cl | inactive | inactive | inactive | inactive | inactive | inactive | inactive | inactive | inactive | inactive | inactive | inactive | inactive | inactive | inactive | inactive | inactive | inactive | inactive | inactive
CCCN[C@@H](C)C(=O)Nc1c(C)csc1C(=O)OC | inactive | inactive | inactive | inactive | inactive | inactive | inactive | inactive | inactive | inactive | inactive | inactive | inactive | inactive | inactive | inactive | inactive | inactive | inactive | inactive
NC(N)=NC[C@@H]1COC2(CCCCC2)O1 | inactive | inactive | inactive | inactive | inactive | inactive | inactive | inactive | inactive | inactive | inactive | inactive | inactive | inactive | inactive | inactive | inactive | inactive | inactive | inactive
COCCc1ccc(OC[C@H](O)CNC(C)C)cc1 | inactive | inactive | inactive | inactive | inactive | inactive | inactive | inactive | inactive | inactive | inactive | inactive | inactive | inactive | inactive | inactive | inactive | inactive | inactive | inactive
CCC[C@H]1C(=O)N2C(N(C)C)=Nc3ccc(C)cc3N2C1=O | inactive | inactive | inactive | inactive | inactive | inactive | inactive | inactive | inactive | inactive | inactive | inactive | inactive | inactive | inactive | inactive | inactive | inactive | inactive | inactive
COc1ccccc1OC[C@H](O)COC(N)=O | inactive | inactive | inactive | inactive | inactive | inactive | inactive | inactive | inactive | inactive | inactive | inactive | inactive | inactive | inactive | inactive | inactive | inactive | inactive | inactive
CN(N=O)C(=O)N[C@H]1[C@@H](O)[C@H](O)[C@H](CO)O[C@@H]1O | inactive | inactive | inactive | inactive | inactive | inactive | inactive | inactive | inactive | inactive | inactive | inactive | inactive | inactive | inactive | inactive | inactive | inactive | inactive | inactive
